Screening data (PubChem BioAssay)
Shown are actives, neighbours in structure and some others; about 2% of the full set was active somewhere.
Abeta yeast res: A-beta toxicity reversal in yeast; yeast expressing A-beta42, growth rescue, OD600, 48 h; response scale: 0% DMSO, 100% iron-clioquinol control; Potency, µM (top dose mostly 46.1 µM), hits mostly activators; 410,000 compounds, 0.063% hits; AID 1347071; note: potency is the fitted concentration of half-maximal effect; nearly all actives have a fitted effect of over 55% in size
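Yeast A-beta toxicity model in growth medium with pinned compounds, 48 h at 30 C; growth read as absorbance at 600 nm. Normalized to FeCl3/clioquinol equimolar mix (positive) and DMSO (negative).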
LDHA inh: LDHA (human) enzyme inhibition | activity change, % (values are at about 110 or 230 µM) | P00338 | 480,000 compounds, 0.15% hits | purified LDHA, NADH/diaphorase-resazurin fluorescence; stronger effect = lower value | AID 1347041; in the data active = activity change below about -30%; inconclusive = mostly about -25% to -30%;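 note: plate controls were DMSO wells for no effect and wells without enzyme for full effect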
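Resorufin fluorescence (ex540/em590), read at 0 and 20 min after diaphorase/resazurin addition, reports the NADH left after a 5 min room-temperature reaction of 2 nM human LDH5 with 0.06 mM NADH and 0.2 mM pyruvate.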
mIDH1 inhibitor: human IDH1 R132H inhibition; O75874; IDH1-R132H enzyme, NADPH consumption, diaphorase/resazurin fluorescence; Potency, µM (titrated, usually from 76.6 µM), inactives show at the top dose activity change, negative = inhibition, hits mostly inhibitors; 390,000 compounds, 0.093% hits; AID 602179; note: potency is the fitted concentration of half-maximal effect; % is set by controls: 0 for no effect and ±100 for the full control effect; nearly all actives have a fitted effect of over 65% in size
Target sequence (O75874 whole entry R132H, stated change not applied): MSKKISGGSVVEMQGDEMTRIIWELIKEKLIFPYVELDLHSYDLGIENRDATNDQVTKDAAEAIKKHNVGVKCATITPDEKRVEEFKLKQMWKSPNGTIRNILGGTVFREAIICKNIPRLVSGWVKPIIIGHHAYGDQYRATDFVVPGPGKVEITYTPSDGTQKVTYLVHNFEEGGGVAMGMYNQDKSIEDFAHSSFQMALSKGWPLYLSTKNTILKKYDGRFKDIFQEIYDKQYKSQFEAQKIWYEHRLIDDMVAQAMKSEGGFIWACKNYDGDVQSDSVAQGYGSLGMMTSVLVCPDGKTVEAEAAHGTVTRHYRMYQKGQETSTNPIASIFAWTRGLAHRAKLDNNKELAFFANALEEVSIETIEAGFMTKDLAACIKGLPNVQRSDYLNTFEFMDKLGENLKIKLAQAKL
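IDH1-R132H (0.5 ug/mL) preincubated 30 min with compound, then NADPH (0.016 mM) and alpha-KG (2 mM) added; 80 min at RT, pH 7.5. Remaining NADPH coupled via diaphorase/resazurin to fluorescence (540/590 nm); concentration-response curves normalized to no-enzyme control.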
aSyn yeast inh: alpha-synuclein toxicity inhibition in yeast; Yeast expressing alpha-synuclein, growth rescue, BacTiter-Glo, 24 h; 370,000 compounds, 0.14% hits; Potency, µM (doses to about 46.1 µM), for inactives: at the highest dose growth rescue (activation), hits mostly activators; note: potency is the fitted concentration of half-maximal effect; % of control where 0% means no effect; nearly all actives have a fitted effect of over 65% in size
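Rescue of yeast growth: cells expressing toxic alpha-synuclein, induced in galactose at OD600 0.02, incubated with compound 24 h at 30 C. ATP luminescence quantified growth; inhibitors of toxicity appear as activators.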
TDP43 rescue: rescues yeast growth from TDP-43 toxicity; Potency, µM (doses to about 46.1 µM), without a hit: top-dose growth rescue (activation), hits mostly activators; AID 652104; TDP-43 expressing yeast growth rescue, BacTiter-Glo, 24 h; 410,000 compounds, 1.8% hits; note: potency is the fitted concentration of half-maximal effect; % of control where 0% means no effect; nearly all actives have a fitted effect of over 50% in size
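Readout is BacTiter-Glo luminescence of cell growth, so inhibitors register as activators. TDP-43-expressing yeast at OD600=0.02 in galactose medium, after raffinose pregrowth to mid-log, were incubated with compound for 24 hr at 30 deg C.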
FUS yeast rescue: rescues growth of FUS-expressing yeast | S. cerevisiae FUS-expressing, growth rescue, OD600, 24 h | Potency, µM (top dose mostly 76.6 µM), actives largely listed as activators | 390,000 compounds, 0.24% hits;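 note: potency is the fitted concentration of half-maximal effect; plate controls were DMSO vehicle for no effect and reference control for full effect; nearly all actives have a fitted effect of over 55% in size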
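Absorbance at 600 nm, taken 24hr after compound addition, measured rescue of FUS-yeast growth at 30C. Induction used 2% galactose with seeding at OD 0.005. Controls: CP55940 from 92uM final, DMSO only.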
Resorufin autofl: autofluorescence interference, mutant IDH1 hit counter-screen; inhibition of signal, % at 51.2 µM; AID 623980; 750 tested, under 10 active; shares compounds with mIDH1 inhibitor; Resorufin detection reagent fluorescence interference, cell-free;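 note: 0% = wells with normal resorufin and full inhibition = wells lacking resorufin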
IDH1 WT: selectivity of mutant IDH1 inhibitors: human wild-type IDH1. WT IDH1 enzyme, NADPH diaphorase/resazurin fluorescence. shares compounds with mIDH1 inhibitor. AID 623995. 750 compounds, 9% hits. Potency, µM (top dose mostly 115 µM), inactives show at the highest dose activity change, negative = inhibition, most hits filed as inhibitors;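 note: potency is the fitted concentration of half-maximal effect; 0% = full WT IDH1 enzyme control and full inhibition = no enzyme wells; nearly all actives have a fitted effect of over 55% in size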
Target sequence (O75874 whole entry, looked up): as the sequence (O75874 whole entry R132H, stated change not applied) above, with H132R counted along it
IDH1 R132H conf: inhibits human mutant IDH1 enzyme in cherrypick confirmation; shares compounds with mIDH1 inhibitor; IDH1 R132H enzyme, NADPH diaphorase/resazurin fluorescence; Potency, µM (titrated, usually from 76.6 µM), for inactives: at the top dose activity change, negative = inhibition, most hits filed as inhibitors; 750 compounds, 83% hits; note: potency is the fitted concentration of half-maximal effect; nearly all actives have a fitted effect of over 50% in size
* hit, by the source's call; i = inactive; ? = inconclusive; . = no result shown; ! = not active in a repeat; [ ] = dose if it differs, or a comment. Unless noted, calls come from the whole dose curve; as a rule, active = well fitted curve in the direction sought with a large enough effect; inconclusive = small, poorly fitted or top-dose-only effect, or another doubt; inactive = no such curve, though single readings can be large; an effect the other way counts as inactive or inconclusive.

SMILES	Abeta yeast res	LDHA inh	mIDH1 inhibitor	aSyn yeast inh	TDP43 rescue	FUS yeast rescue	others
Cc1cc(C=C2C(=O)NC(=S)NC2=O)c(C)n1-c1ccc2c(c1)OCO2	?	1	41µM*	-1%	-17%	.	Resorufin autofl=2;IDH1 WT=?;IDH1 R132H conf=35µM*
COc1ccc(Cl)cc1NC(=O)CCn1c(=O)oc2ccccc21	i	4	7%	8%	13µM*	i
CCOC(=O)c1c(-n2c(C)cc(C=C3C(=O)NC(=O)NC3=O)c2C)sc2c1CCCC2	i	-3	18µM*	1%	2%	i	Resorufin autofl=-4;IDH1 WT=28µM*;IDH1 R132H conf=11µM*
CC12CC[C@H]3[C@@H](CCC4(O)CC(O[N+](=O)[O-])CCC34CO[N+](=O)[O-])C1(O)CCC2C1=CC(=O)OC1 (some centres not stated)	.	0	.	.	.	.
Cc1ccc2c(c1)C(SCC(=O)Nc1ccccc1C(=O)O)c1ccccc1O2 (configuration not stated)	.	3	.	.	.	.
Cc1ccc(N2CC(C(=O)OCC(=O)Nc3ccc(C#N)c(Cl)c3)CC2=O)cc1 (configuration not stated)	.	-4	.	.	.	.
CCCC(=O)c1cn(Cc2ccc(C#N)cc2)c2ccccc12	.	0	.	.	.	.
CCCCCc1nc2c(c(=O)c3ccccc3n2C)c(=O)n1C1CCCCCC1	i	-8	10µM*	-20%	-20%	i	Resorufin autofl=-6;IDH1 WT=35µM*;IDH1 R132H conf=5µM*
O=[N+]([O-])/C=C\c1ccc2c(c1)OCO2	.	8	.	.	.	.
COCCNC(=O)NC(=O)CCl	.	-5	.	.	.	.
Cc1nn(C)c(C)c1C1SCC(=O)Nc2c1c(C)nn2-c1ccccc1 (configuration not stated)	.	4	.	.	.	.
CC(C)Oc1cc(-n2c(=S)[nH]c3ccccc3c2=O)c(Cl)cc1Cl	i	-5	-10%	-5%	10µM*	i
[O]=[Sb]([OH])([OH])[c]1ccccc1	.	-38*	.	?	.	.
CCc1cc2c(cc1-c1csc(C/C(N)=N/O)n1)C(C)(C)CCC2(C)C	i	7	-15%	11%	22µM*	i
C[C@]12CC[C@@H](O)C[C@@H]1CC[C@@H]1[C@@H]2CC[C@]2(C)C(=O)CC[C@@H]12	i	-1	6%	1%	18µM*	i
Cc1cc(O)c2c(C)c(CC(=O)N3CCN(C)CC3)c(=O)oc2c1	.	8	.	.	.	.
CCc1noc(C(C)N2CCN(C(=O)Cc3ccc(C)cc3)CC2)n1 (configuration not stated)	.	0	.	.	.	.
C[C@H]1[C@H](OC(=O)CCC(=O)NCc2ccc(C(=O)O)cc2)O[C@@H]2O[C@@]3(C)CC[C@H]4[C@H](C)CC[C@@H]1C24OO3	i	-5	0%	-9%	22µM*	i
CN(CCOc1ccc(C=C2C(=O)NC(=O)NC2=O)cc1)c1ccccn1	i	-32*	8%	-13%	-2%	i
Cc1c(C=O)c(C)n(C(C)C)c1C	.	0	.	.	.	.
COc1ccccc1CN1CCN(Cc2ccc(Cl)cc2)CC1	i	-34*	-3%	-5%	0%	i
COc1cccc(CCNCc2ccc(Br)cc2)c1	.	-15	.	.	.	.
COCCCn1c(N)c(C(=O)Nc2sc3c(c2C(=O)OC)CCCC3)c2nc3ccccc3nc21	i	0	?	?	-6%	i	Resorufin autofl=5;IDH1 WT=-3%;IDH1 R132H conf=?
CCC(=NCc1ccc2c(c1)OCO2)c1c(O)n(C2CCCCC2)c(=O)[nH]c1=O	i	6	2%	1%	20µM*	i
CC(Cc1ccco1)NCc1cc2ccccc2o1 (configuration not stated)	.	10	.	.	.	.
SMILES	Abeta yeast res	LDHA inh	mIDH1 inhibitor	aSyn yeast inh	TDP43 rescue	FUS yeast rescue	others
COc1ccc(OC)c(/C=N/OC(=O)Nc2ccc(Cl)cc2)c1	i	-11	-5%	-15%	18µM*	i
CC(=O)c1cn(CCCOc2ccccc2)c2ccccc12	i	0	5%	14%	11µM*	i
COc1ccccc1C(=O)Nc1ccc2c(c1)CC1(C(=O)N(C)C(=O)N(C)C1=O)C1CCCN21 (configuration not stated)	i	7	-5%	-2%	-9%	40µM*
COc1ccc(S(=O)(=O)Cc2ccc(C(=O)N3CCC4(CC3)OCCO4)o2)cc1	i	-3	10%	-8%	2.5µM*	i
COc1ccccc1CN1CCN(C(=O)COc2ccc3ccccc3c2)CC1	i	-4	12%	5%	3%	i
CC(=O)OCC12CC(OC(=O)CC(C)C)C(C)=CC1OC1C(O)C(OC(C)=O)C2(C)C12CO2 (configuration not stated)	i	-4	4%	?	1.8µM*	.
N#Cc1ccc(NC(=O)CCC2CCCC2)cc1Cl	.	-1	.	.	.	.
Cc1ccc(CN2CCN(Cc3ccc(F)cc3)CC2)cc1	.	9	.	.	.	.
CCC(=O)Oc1ccc(C(=O)Nc2cccc(C(=O)c3ccccc3)c2)cc1	i	0	26µM*	0%	3%	i	Resorufin autofl=-5;IDH1 WT=5%;IDH1 R132H conf=10µM*
Cn1c[n+](C)cc1C(O)c1ccccc1 (configuration not stated)	i	-61*!	0%	-17%	-6%	i
Nc1ccc(CCN2CCN(c3cccc(C(F)(F)F)c3)CC2)cc1	i	-3	7%	-5%	8%	i
O=C(COC(=O)CCc1nc2ccccc2s1)Nc1ccc(Cl)cc1C(=O)c1ccccc1	.	-2	.	.	.	.
FC(F)(F)c1ccc2c(c1)N(CCCN1CCN(CCCl)CC1)c1ccccc1S2	i	-2	37µM*	2%	6%	i	Resorufin autofl=-7;IDH1 WT=-6%;IDH1 R132H conf=8.9µM*
O=c1c2ccccc2nc(/C=C/c2cccnc2)n1Cc1ccccc1	i	-13	41µM*	4%	14%[9.22 µM]	i	Resorufin autofl=5;IDH1 WT=45µM*;IDH1 R132H conf=25µM*
C[N+](C)(C)CC1CCCCC1=O (configuration not stated)	.	-9	.	.	.	.
